107 sequences from PubChem BioAssay AID1508600 (Functional Genomics Laboratory (NCATS/FGL), 2020) can be followed below.

About 3,700 (7%) of roughly 53,000 sequences were called active.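 The calls were made as follows: active = gene knockdowns whose robust z-score for IL-1 alpha signal is at least 2 or at most -2, so actives lie on both sides; inactive = the rest.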 Many of the other results were omitted from the sample, so actives are more common in it than they were.

The assay in a line: Components of the Cytosolic LPS Sensing Pathway: Gene Identification via Genome-wide siRNA Screen. Particulars: RAW264.7 macrophages, IL-1a HTRF, actives lie on both sides, screened at 100 nM (by protocol), cells primed 5 h with Pam3CSK4 first. An excerpt: Non-canonical inflammasome activation by cytosolic LPS is a critical component of the host response to Gram-negative bacterial infection, however we lack a comprehensive understanding of the cellular processes that control this pathway. Here we describe a genome-wide siRNA screen to identify genes regulating the mouse macrophage IL-1 alpha response to cytosolic LPS.
RAW264.7 cells were maintained in complete DMEM media, comprising DMEM with 4.5 g/L glucose, 10% FBS (Gemini Bio-Products, West Sacramento, CA), 2 mM Glutamine (Lonza) and 20 mM HEPES (Lonza), hereafter complete DMEM.
The RNAi screen was conducted in 384-well format using the Ambion Silencer Mouse Genome siRNA Library (#4391425), which consists of three unique, nonoverlapping, nonpooled siRNAs for each of 17,000 gene targets. siRNA reagents ([…]) were stamped into 384-well white flat-bottom microplates (Corning, 3570) using a Velocity11 VPrep liquid handling system (Agilent) integrated into a BioCel robotic platform (Agilent) in columns 1-22, leaving columns 23-24 empty for negative (Ambion, Negative control #1) and positive (mouse Casp4) controls, respectively. The median value of each plate's negative control column was used to normalize sample wells, and the positive control was used to assess transfection efficiency and assay performance.
Lipofectamine RNAiMAX Transfection Reagent ([…]; Invitrogen) was added in […] serum-free, antibiotic-free media to plate wells using a Thermo Scientific Matrix WellMate and Microplate Stacker. Plates were incubated for 45 min at room temperature to allow for the sufficient formation of siRNA-lipid complexes. Cells were seeded at a density of 1x10^4 cells per well in 20 microL media containing 20% (vol/vol) FBS without antibiotics. The final concentration of siRNA in each well was 100 nM. Cells were cultured for 48h at 37 degrees C in 5% CO2 before addition of […] of TLR ligand Pam3CSK4 for 5 hours. The medium was then removed, replaced with […] growth media and cell were transfected with […] of LipidA and TransIT-TKO (Mirus) for 24 hour. At the end of the LipidA treatment, […] of supernatant was transferred to a 384 Greiner Bio-one non-binding low volume plate and […] of IL-1a HTRF reagent (Cisbio, 62MIL1APEH) was added and incubated at room temperature overnight. The plates were read on an EnVision plate reader (PerkinElmer). Cell viability was measured by adding 20ul Cell Titer Glo to the original plate and running a luminescence read on the EnVision. The quantified IL-1a signal for each siRNA gene-targeted well was divided by the median of the negative control wells and multiplied by 100 to achieve a negative control normalized value for each well/siRNA. This normalized value was then used to generate a robust z-score by first taking the log of each value and then by subtracting the median and dividing by the […].
In general terms: Time-resolved FRET reads energy transfer from a long-lived donor to a nearby acceptor.
Consider GGAAGUACUCUGAAGAUUCTT against Kdm5b, for which the z-score was -1.83 (inactive).

For GGAACUGAGCCAAGAAGCUTT against Prox2, the z-score is -2.16 (active).

In the case of GGUCCUUUCCCAUAACCUGTT against Swap70, the z-score was -0.922 (inactive).

Regarding GGCAGCGAUUGACAAAAUGTT against Eefsec, the z-score is -0.756 (inactive).

As to GGCCACCAUUUCUGAAAUCTT against Tecr, the z-score is 0.714 (inactive).

GCGAGUUGAAGACUGAAGGTT against Ccdc68: the z-score is 1.44 (inactive).

Regarding CCUAAGAGAUAAGAGCACCTT against Ppa2, the z-score is 0.381 (inactive).

On to GGAUGCUUACGGGAGACGATT against Tmem9, for which the z-score is -0.595 (inactive).

For GGAGAAGGAUAGAGAUGGUTT against Phf5a, the z-score is -1.84 (inactive).

As for CCUUGAUCUACAUAGAACCTT against Olfr177, the z-score is 0.338 (inactive).

With CCACAGACAGUUAUUACUGTT against Adgre1, the z-score is -1 (inactive).

As to GGUACGUGAGAGAAUUCUGTT against Trem2, the z-score is 3.14 (active).

As for CCAGUCCAUUGAAUAGUUCTT against Papola, the z-score was 0.329 (inactive).

Take GCAUGAACUUACCCUAUUATT against Vmn1r197: the z-score is -1.25 (inactive).

With “CCUAUACACCCAUUUUUAATT against Arl2bp”, the z-score is 0.163 (inactive).

Consider GCCGUUACUGAGCUGAAAUTT against Allc, for which the z-score is -0.866 (inactive).

Take CCAAUCUGAAGUGCUACUATT against Trim42: the z-score is 0.368 (inactive).

For AUAUCAGACUGACAUAGCATT against Obox5, the z-score is 2.47 (active).

Regarding GCCUCCAGUAUCAUAAUUGTT against Antxr2, the z-score is 1.26 (inactive).

For the sequence GGUACAAGACUGUCAUGUGTT against Mrpl3, the z-score was 0.356 (inactive).

For CCAAAUUGCUGACUUAUUCTT against Ccna2, the z-score is 0.794 (inactive).

As to GGGUUUGAUCAACAGAGCCTT against Id1, the z-score is -0.64 (inactive).

Take GGCAAGUGAGGAAAAGAGGTT against Setd1a: the z-score is -0.741 (inactive).

On to GGCUUUUGUCAAACAGCAUTT against Ins1, for which the z-score was -2.9 (active).

As to GGAGGAUAUUGGAACUGCCTT against Lrrc26, the z-score is 0.312 (inactive).

“GGUCUUCUUUGAUGUGAGGTT against Ppic”: the z-score was -0.832 (inactive).

Take CGGAUACAGGUUCGGGUAATT against Nemp1: the z-score was 1.06 (inactive).

As for GGAUGAAGAACUGACUCCGTT against Mboat2, the z-score is -0.108 (inactive).

As for GGGACUAGACUUCUUCGGATT against Ddx52, the z-score was 0.186 (inactive).

For the sequence GGGCAUUUGGCCUUUCUCATT against Cpsf4, the z-score was -0.905 (inactive).

For the sequence CCUACAGUACUUCAAGCGGTT against Hip1, the z-score is -1.37 (inactive).

Turning to GGCUUGUUUUGCCCAGAUGTT against Olfr398, the z-score was -2.94 (active).

Take GGAUUAAUCAAACUGAGAGTT against Lrrtm2: the z-score was -1.24 (inactive).

For the sequence GGGCUGUAUUUCUUUACCCTT against Mrgprb2, the z-score is 0.508 (inactive).

As to GCGAGAGAUCCCUCUGAAATT against Pigs, the z-score is -0.284 (inactive).

As for GCAGGCCAGAGUAGUCAUGTT against Them6, the z-score is 0.579 (inactive).

Turning to GGACAAAGGCUGUAUUUUCTT against Tgm3, the z-score is -1.07 (inactive).

In the case of CGAUAUGUGUUUGUAAUGGTT against Atp6v1d, the z-score was -0.853 (inactive).

Consider GGAAGUUAGUUUCGUUUUATT against Rprd1b, for which the z-score is 2.03 (active).

Turning to GGAAGAAAAACAGAGGAGATT against Cts7, the z-score was -0.877 (inactive).

In the case of GGAAGAGAUGAAGAAAAUGTT against Cetn1, the z-score is -1.01 (inactive).

Regarding GGAGGCUAUUACUGUUUAUTT against Fam107b, the z-score was 0.601 (inactive).

Turning to CCACUGUUACCAUUAUAAUTT against Pramel4, the z-score was -0.594 (inactive).

For the sequence CGUCUGUUUACCUCAUGAATT against Arid3a, the z-score is -0.769 (inactive).

In the case of GGGUAUGCAGAAGGGAACATT against Nrap, the z-score was 0.424 (inactive).

For GGAGCUGAAGCCAUUCAACTT against Gpx6, the z-score is 2.08 (active).

Regarding GGAAAUCUUUGAGUUUGAATT against Clca1, the z-score is -0.0578 (inactive).

With GCGUGAACCGUUUGAUGAGTT against 9030612E09Rik, the z-score is 1.04 (inactive).

Turning to CCUACUCGUAUAAUCUUCUTT against Ago3, the z-score was 0.496 (inactive).

For the sequence GGCCAAAGUACUUUGUUCCTT against Pdpr, the z-score was 3.63 (active).

With GCCUUGGACAAAAACACUATT against Ryk, the z-score is -0.917 (inactive).

CCAAAACUUUCCACUCUAATT against Ttc32: the z-score is 0.175 (inactive).

Take GGGACAAGUUGGAUUCUUGTT against Polr1e: the z-score is -0.96 (inactive).

Turning to CCUUUGAACCUCUAACUUUTT against Xpnpep1, the z-score is 3.62 (active).

Take GGGAACAAGGAACUCAAAGTT against Cadm1: the z-score is 1.69 (inactive).

Take GGGUUCCAGUUUGUUUCCUTT against Cnbp: the z-score was -0.901 (inactive).

Regarding GGGAGCUACGUUCAGAAGUTT against Gckr, the z-score is 1.63 (inactive).

For GGCCUUAGUUUAUACAUGUTT against Dusp18, the z-score was 0.628 (inactive).

CCUUGCUCUUUCCAGCUCUTT against Olfr704: the z-score is 0.332 (inactive).

In the case of “GCUAAGCGGAAUGCACUCGTT against Cxcl5”, the z-score is -2.23 (active).

Take GGUAUGACUUGCUCUUUAUTT against Rnpep: the z-score was -0.881 (inactive).

For GGAAGAUAAAUCACAAUCATT against Cdc37l1, the z-score is 0.051 (inactive).

On to GGUGCUGAAGAUGCUGACGTT against Zfp503, for which the z-score is -1.46 (inactive).

As to GGUGACCUACAAGAUUUGUTT against Csdc2, the z-score is -0.801 (inactive).

Consider GGCUCAUGGUUAUUGUAAUTT against Olfr1198, for which the z-score is -0.385 (inactive).

Take GGACAUAUUGGAUGGUGAUTT against Usp2: the z-score was -0.847 (inactive).

Consider GGACCACUCCAAGAGUUCUTT against Ncapd3, for which the z-score is 2.88 (active).

On to GCACAAACUUAUGCUCUUUTT against Klrc3, for which the z-score was -1.76 (inactive).

With GGGAACUUUAGCUUAAAUUTT against Lypd6, the z-score is 0.135 (inactive).

In the case of GGACAAUGUGAUGAAGAUUTT against Fgfr3, the z-score is -0.843 (inactive).

For GAAAUAGAGAUGCCUCUCUTT against Olfr1161, the z-score is 2.52 (active).

Regarding GCACAGUUGGCAACCUUUATT against S100a9, the z-score is -0.029 (inactive).

Consider GGCAGAUGUGUUUGCUUUUTT against Pbk, for which the z-score is 3.51 (active).

Regarding CCUUGUCCCUUUACCUCAATT against Plk5, the z-score is -1.39 (inactive).

With GGCAAAAAAAACUGCUAUATT against Adgrg7, the z-score is 3.36 (active).

For GGAGCGAGAAGGUAAAGUCTT against Pibf1, the z-score was 1.05 (inactive).

Regarding GGCAUUCUGUGAGACACAATT against Exosc10, the z-score is 0.389 (inactive).

Consider GGACCAAGAGGACAUUACCTT against Tbl3, for which the z-score was -0.971 (inactive).

On to GGUUUGUAGAGGCAUCAAGTT against Snph, for which the z-score is -0.13 (inactive).

As for GGGAGACCUGCUACUAUUGTT against Gtf3c2, the z-score is 2.58 (active).

Consider GGAUAACAGAUGGUUAAUATT against Pramel48, for which the z-score was 0.202 (inactive).

Turning to GCGAUGACCAAAAAUAUUGTT against Tmc1, the z-score is -0.0131 (inactive).

Take GGCAUUGGAAGAUGCACAGTT against Scp2: the z-score is 0.431 (inactive).

For the sequence GGGACUUUGGGCUAAAUAGTT against Tspan1, the z-score is -1.32 (inactive).

Take CCCAGACAUUACAUGGCCUTT against Cldn6: the z-score is -0.935 (inactive).

Turning to CGUCUUACACGGUUCAAAGTT against Tbc1d10a, the z-score is 0.809 (inactive).

With GCUUCUGUUAUGAGGCUCATT against Hif1a, the z-score was -2.52 (active).

Consider GGCUCUCUGUCUGGAAAAGTT against Vcan, for which the z-score was -1.25 (inactive).

Consider GCUUCGAGAACUUUCUCCCTT against Nrtn, for which the z-score is 0.818 (inactive).

In the case of GGAUGAUGCCCGAAAGAACTT against Zfp536, the z-score is -4.55 (active).

On to GGAAAUGUCAUGACCUUGATT against Tnfaip6, for which the z-score is -1.89 (inactive).

With GGGCAAUGGGUGAUCUAAUTT against Phactr1, the z-score was 0.00934 (inactive).

For GGGAAACGUGAAUUAGUAATT against 1110051M20Rik, the z-score is -1.23 (inactive).

On to CGGCACUGUCAUAAGUGUGTT against Utp4, for which the z-score is 2.39 (active).

Turning to GCUCAUAAAACUCCAAAAGTT against Mob4, the z-score is -0.713 (inactive).

For “GGUGAUUGGGAAUUGAAAATT against F3”, the z-score was 0.341 (inactive).

For GCCACGAAAAGAAGAGAAUTT against Vpreb2, the z-score is 1.08 (inactive).

As for CACCGUAAUAAUCACACUATT against Zfp667, the z-score was -0.854 (inactive).

With CCAUUACAGGGUUUUUUAUTT against Slc37a3, the z-score is -0.62 (inactive).

Take GGUGUACCCAGUACUGCCATT against Cdk2: the z-score was 0.57 (inactive).

As to UAUUUCUCCCUUGCUGGUATT against Gm5168, the z-score was 1.18 (inactive).

GGAUUUUGAAUUAUGGGAUTT against Relch: the z-score is -0.0955 (inactive).

As for CCCAGAUUACCGUAAGCGATT against Jup, the z-score was 0.264 (inactive).

As for “CCCAUUUCACUUCAGUUUGTT against Osbp2”, the z-score is -0.253 (inactive).

With GGUGUGAAGGAGAAGUUCATT against Atp6v1a, the z-score was 2.01 (active).

Consider GGAAGAUCGAGAAUGUUCCTT against Ppih, for which the z-score is 0.174 (inactive).

Turning to GGACAUUUGAUAUUGAAGATT against B3gnt2, the z-score is -1.88 (inactive).
